Screens (PubChem)
Rows were chosen to be rich in hits. Some 2% of all compounds tested hit in one or more screens of this group.
aSyn rescue = rescues yeast growth from alpha-synuclein toxicity. Yeast expressing alpha-synuclein, growth rescue, BacTiter-Glo, 24 h. Potency, µM (series often up to 46.1 µM), hits mostly activators. actives 0.14% (n = 370,000); also: nearly all actives have a fitted effect of over 65% in size
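Screening used galactose-induced yeast with toxic alpha-synuclein levels, exposed to compound for 24 hr at 30 deg C. Cell growth, read with BacTiter-Glo luminescence, gave the measured signal.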
TDP-43 yeast inh = inhibitors of TDP-43 toxicity in yeast. Potency, µM (doses to about 46.1 µM), hits mostly activators. AID 652104. TDP-43 expressing yeast growth rescue, BacTiter-Glo, 24 h. actives 1.8% (n = 410,000); also: nearly all actives have a fitted effect of over 50% in size
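Yeast cells expressing TDP-43 under galactose induction are exposed to compounds for 24 hr at 30 deg C. BacTiter-Glo luminescence measures growth, so protective compounds score as activators.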
MBNL1 CUG block = blocks human MBNL1 binding to CUG repeat RNA; Q9NR56; TR-FRET MBNL1-His/biotin-(CUG)12 binding, 665/545 ratio; Potency, µM (titrated, usually from 57.5 µM), most hits filed as inhibitors; actives 0.036% (n = 280,000); AID 2675; active = well fitted inhibition curve with a large enough effect in the signal ratio, with a control signal flat, not every such curve was filed as active; inconclusive = small, poorly fitted or top-dose-only effect, or effect the other way, or a change in a side signal; inactive = no such curve, though single readings can be large or run the other way; the % refers to the signal ratio
Target sequence (Q9NR56 whole entry, looked up): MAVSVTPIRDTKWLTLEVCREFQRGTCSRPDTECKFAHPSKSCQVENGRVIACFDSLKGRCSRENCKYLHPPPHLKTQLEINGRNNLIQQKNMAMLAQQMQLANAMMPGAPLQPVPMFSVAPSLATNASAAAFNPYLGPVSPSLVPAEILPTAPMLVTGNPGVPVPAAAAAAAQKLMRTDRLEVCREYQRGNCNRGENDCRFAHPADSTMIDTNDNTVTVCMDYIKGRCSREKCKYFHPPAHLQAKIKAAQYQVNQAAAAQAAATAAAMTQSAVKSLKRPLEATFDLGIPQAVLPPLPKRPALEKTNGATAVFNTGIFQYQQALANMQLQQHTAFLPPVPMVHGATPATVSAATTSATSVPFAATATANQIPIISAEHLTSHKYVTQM
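MBNL1-His + Biotin-(CUG)12, cpd titration 92 nM–58 uM; Tb anti-His Ab 0.055 ng/ul, SA-XL665 5 nM (final); 60 min RT; ratiometric 665/545 nm, Ex 340 nm; normalized to buffer and full-complex controls.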
Abeta yeast res = restores growth of yeast expressing A-beta42 peptide | yeast expressing A-beta42, growth rescue, OD600, 48 h; response scale: 0% DMSO, 100% iron-clioquinol control | Potency, µM (top dose mostly 46.1 µM), most hits filed as activators | actives 0.063% (n = 410,000); also: nearly all actives have a fitted effect of over 55% in size
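Yeast growth medium received pinned compounds, then yeast cells expressing toxic A-beta were added; plates incubated at 30 C for 48 hr. Growth read as absorbance at 600 nm, normalized to DMSO and equimolar FeCl3 plus clioquinol controls.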
Glioma ERSR ind = inducers of ER stress response in human glioma cells; U87-MG GRP78 promoter luciferase reporter, 16 h; Potency, µM, most hits filed as activators; actives 0.02% (n = 420,000); AID 602332; also: series mostly up to about 76 µM; nearly all actives have a fitted effect of over 35% in size
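Stably transfected U87-MG glioma cells carrying a GRP78-based luciferase sensor; 16 h compound incubation. Luminescence end-point read 10 min after Bright-Glo addition at room temperature.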
FUS yeast rescue = FUS proteinopathy suppression in yeast; Potency, µM (doses to about 76.6 µM), actives largely listed as activators; actives 0.24% (n = 390,000); S. cerevisiae FUS-expressing, growth rescue, OD600, 24 h; AID 1347120; also: nearly all actives have a fitted effect of over 55% in size
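Read-out: OD at 600 nm after 24hr at 30C, reporting rescue of FUS-induced yeast toxicity. Cells at OD 0.005 in galactose (2%) minimal medium; compounds tested in a dilution series; CP55940 titration from 92uM final as control.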
Each line names hits and unclear results; the compound was inactive in the other large screens. Unless noted, calls follow the shape of the dose curve; as a rule, active = well fitted curve in the direction sought with a large enough effect; inconclusive = small, poorly fitted or top-dose-only effect, or another doubt; inactive = no such curve, though single readings can be large; an effect the other way counts as inactive or inconclusive.

CC(C)C[C@H](NC(=O)c1nc[nH]c1C(=O)NC(c1ccccc1)c1ccccc1)C(=O)OC(C)(C)C	FUS yeast rescue 14.1µM
CC(=O)Nc1cc(C(=O)N2CC3(C)CC2CC(C)(C)C3)cc2ncn(CCc3ccccn3)c12 (configuration not stated)	none (no result: aSyn rescue, TDP-43 yeast inh, MBNL1 CUG block, Abeta yeast res, FUS yeast rescue)
Cc1ccccc1COC[C@H](CC(C)C)N1CCN(C(=O)c2cccc(C(F)(F)F)c2)CCC1=O	FUS yeast rescue inconclusive
CC1(Cc2ccc(F)c(Cl)c2)C(=O)Nc2c(Cl)cccc21 (configuration not stated)	aSyn rescue 3.55µM, TDP-43 yeast inh 22.4µM (no result: MBNL1 CUG block)
COc1ccc(C(=O)COC(=O)c2cc([N+](=O)[O-])ccc2N2CCOCC2)c(OC)c1	TDP-43 yeast inh inconclusive (no result: MBNL1 CUG block, FUS yeast rescue)
O=C1C=C(c2cccc(CO)c2)C[C@@H](c2ccc(Cl)cc2)C1	TDP-43 yeast inh 17.8µM (no result: MBNL1 CUG block)
O=C(Nc1ccc(N2CCN(C(=O)c3ccccc3)CC2)cc1)c1cc([N+](=O)[O-])ccc1N1CCOCC1	MBNL1 CUG block inconclusive, FUS yeast rescue 35.5µM
Cc1cc(OCC(=O)NNC(=S)NC(=O)c2ccc(Br)o2)ccc1Cl	aSyn rescue inconclusive, TDP-43 yeast inh 20µM, Abeta yeast res inconclusive
c1ccc(-c2nnc(CSc3ccc4c(c3)OCCO4)o2)cc1	TDP-43 yeast inh 12.6µM
O=C(c1ccc2c(c1)OCO2)N(Cc1cc2cc3c(cc2nc1N1CCOCC1)CCC3)CC1CCCO1 (configuration not stated)	none (no result: aSyn rescue, TDP-43 yeast inh, MBNL1 CUG block, Abeta yeast res, FUS yeast rescue)
CC(=O)Nc1ccc(NC(=O)C(C)OC(=O)CCCc2c[nH]c3ccccc23)cc1 (configuration not stated)	none (no result: MBNL1 CUG block)
COc1ccc(Cl)cc1CC1(C)C(=O)Nc2c(Cl)cccc21 (configuration not stated)	TDP-43 yeast inh 28.2µM (no result: MBNL1 CUG block)
CC(C)(C)n1ncc2c(=O)n(Cc3cc(C(F)(F)F)ccc3Cl)cnc21	none (no result: aSyn rescue, TDP-43 yeast inh, MBNL1 CUG block, Abeta yeast res, FUS yeast rescue)
C[C@@H](NC(=O)c1[nH]cnc1C(=O)Nc1ccccc1)c1ccccc1	TDP-43 yeast inh 22.4µM (no result: MBNL1 CUG block)
Cc1nc([N+](=O)[O-])c(Br)n1CC(=O)c1ccc(Cl)cc1	TDP-43 yeast inh 12.6µM
Clc1ccc(-c2nn3cnnc3s2)c(Cl)c1	TDP-43 yeast inh 17.8µM
Cc1cnn(C(=S)NCc2ccc(Cl)cc2)c1	none
Cc1ccc(C2=CC(=O)C[C@H](c3ccc(Cl)cc3)C2)cc1	TDP-43 yeast inh 15.8µM (no result: MBNL1 CUG block)
COc1ccc(OC)c(C(=O)CSc2nnc(SCc3cccc4ccccc34)s2)c1	none (no result: aSyn rescue, TDP-43 yeast inh, MBNL1 CUG block, Abeta yeast res, Glioma ERSR ind)
Nc1nnc(-c2ccc(Cl)cc2Cl)s1	TDP-43 yeast inh 11.2µM
CC1C(=O)OC(c2ccc(Cl)cc2)C(C)(C)C1=O (configuration not stated)	TDP-43 yeast inh inconclusive
O=C(CCn1c(=O)c2cccn2c2cccnc21)N1CCN(c2ccccc2)CC1	none (no result: aSyn rescue, MBNL1 CUG block)
O=C(COC(=O)c1cc([N+](=O)[O-])ccc1N1CCOCC1)c1ccccc1	TDP-43 yeast inh 20µM (no result: MBNL1 CUG block)
COc1ccc(CN2CCOc3ccc(CN4CCC(Oc5cccnc5)CC4)cc3C2)c(F)c1	none (no result: aSyn rescue, TDP-43 yeast inh, MBNL1 CUG block, Abeta yeast res, FUS yeast rescue)
Cc1ccc(-n2ncc(C(=O)NCc3cccs3)c2C2CCN(C(=O)OC(C)(C)C)CC2)cc1C	FUS yeast rescue 20µM (no result: aSyn rescue, MBNL1 CUG block)
O=C(NCCN1Cc2ccccc2OC(c2ccccc2F)C1)c1ccco1 (configuration not stated)	none (no result: aSyn rescue, TDP-43 yeast inh, MBNL1 CUG block, Abeta yeast res, FUS yeast rescue)
COC(=O)[C@@]12C[C@@H](CC(=O)NCCC(C)C)C(=O)N(Cc3cccc4ccccc34)C1=CCC(C)(C)C2	FUS yeast rescue 14.1µM (no result: MBNL1 CUG block, Glioma ERSR ind)
COC(=O)[C@@]12C[C@@H](CC(=O)NCc3ccc(OC)c(OC)c3)C(=O)N(Cc3ccc4c(c3)OCO4)C1=CCC(C)(C)C2	FUS yeast rescue 12.6µM (no result: MBNL1 CUG block, Glioma ERSR ind)
COC(=O)[C@]12CCCCC=C1N(Cc1ccc(OC)cc1)C(=O)[C@@H]2CC(=O)N1CCCC1	none (no result: aSyn rescue, TDP-43 yeast inh, MBNL1 CUG block, Abeta yeast res, Glioma ERSR ind)
O=C(NCc1ccc(F)c(F)c1)C1CCCN(c2nc3ccccc3o2)C1 (configuration not stated)	none (no result: aSyn rescue, TDP-43 yeast inh, MBNL1 CUG block, Abeta yeast res, Glioma ERSR ind)
Cc1nc([N+](=O)[O-])c(Br)n1Cc1ccc(Cl)c(Cl)c1	TDP-43 yeast inh 14.1µM
CCOC(=O)C(=CNc1ccc(Cl)cn1)C(=O)OCC	TDP-43 yeast inh 11.2µM
O=C1CC(c2ccc(Cl)cc2)CC(=O)C1CS(=O)(=O)c1ccccc1 (configuration not stated)	FUS yeast rescue inconclusive
CC(C)CC(COCc1ccc(Cl)cc1)N1CCN(C(=O)c2cccc(C(F)(F)F)c2)CCC1=O (configuration not stated)	FUS yeast rescue 31.6µM
O=C(NC(=S)Nc1ccc(N2CCOCC2)cc1)c1cccc(Cl)c1	TDP-43 yeast inh 15.8µM
O=C1CC(c2ccccc2)CC(=O)C1Sc1ccc(Cl)cc1 (configuration not stated)	TDP-43 yeast inh 10µM (no result: FUS yeast rescue)
COc1cc(C=Nn2c(-c3cc(-c4ccccc4)n[nH]3)n[nH]c2=S)ccc1OC(C)=O	none (no result: aSyn rescue, TDP-43 yeast inh, MBNL1 CUG block, Abeta yeast res, Glioma ERSR ind)
